# Screening results from PubChem BioAssay.
# In the library only some 11% were active in any assay of this set; here they are far more common.
# ALDH1A1 inh – blocks purified human ALDH1A1 activity | P00352 | Potency, µM (top dose mostly 75.3 µM), for inactives: at the top dose activity, negative = inhibition, actives largely listed as inhibitors | hit rate 7.3% among 220,000 | Purified ALDH1A1, NADH fluorescence, propionaldehyde substrate; active means well fitted inhibition curve with a large enough effect, not every such curve was filed as active; inconclusive means small, poorly fitted or top-dose-only effect, or another doubt; inactive means no such curve, though single readings can be large or run the other way;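 further: potency means the concentration at half of the fitted maximal effect; plate controls were no enzyme wells and a reference inhibitor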
# Target sequence (P00352 whole entry, looked up): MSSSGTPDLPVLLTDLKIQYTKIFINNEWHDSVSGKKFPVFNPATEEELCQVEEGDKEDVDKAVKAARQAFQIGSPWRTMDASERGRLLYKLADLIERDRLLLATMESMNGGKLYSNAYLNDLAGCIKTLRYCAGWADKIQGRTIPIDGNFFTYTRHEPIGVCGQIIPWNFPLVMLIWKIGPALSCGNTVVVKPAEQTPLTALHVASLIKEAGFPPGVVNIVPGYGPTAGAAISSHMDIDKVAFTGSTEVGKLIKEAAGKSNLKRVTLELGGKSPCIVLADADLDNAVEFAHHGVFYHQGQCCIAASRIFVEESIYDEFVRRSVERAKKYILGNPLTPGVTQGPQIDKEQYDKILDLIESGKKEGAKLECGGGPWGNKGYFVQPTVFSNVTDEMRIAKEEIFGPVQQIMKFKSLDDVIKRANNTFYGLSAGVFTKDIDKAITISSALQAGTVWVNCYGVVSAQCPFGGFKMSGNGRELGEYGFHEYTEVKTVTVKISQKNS
# HPGD inh – HPGD (human) dehydrogenase inhibition; P15428; AID 894; Potency, µM, for the others: top-dose activity change, negative = inhibition, usual class: inhibitors; purified HPGD, NADH fluorescence kinetic, PGE2 substrate; hit rate 4.3% among 150,000; active means well fitted inhibition curve with a large enough effect, not every such curve was filed as active; inconclusive means small, poorly fitted or top-dose-only effect, or another doubt; inactive means no such curve, though single readings can be large or run the other way; further: potency means the concentration at half of the fitted maximal effect
#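 20 nM HPGD preincubated 15 min at room temperature with compound in 50 mM Tris-HCl pH 8, 0.01% Tween 20. Started with 1 mM NAD+ and 30 uM prostaglandin E2; NADH fluorescence (360/450 nm) read 5 times over 30-s intervals, last minus first.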
# PNC inhibitor – perinucleolar compartment assembly inhibition. PC3M PTB-GFP, PNC prevalence imaging, 16 h; hits give low values. activity change (PNC), negative = inhibition, % at 10 µM. AID 2417. hit rate 3.1% among 140,000;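 active means readout at or below -70, meaning at least 70% loss of cells showing the perinucleolar compartment, a nuclear body marking cancer cells; inconclusive means readout between -30 and a set limit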;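 further: plate controls were DMSO wells for no effect and camptothecin positive control wells for full effect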
#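 Compounds are pinned in duplicate onto adhered PC3M cells stably expressing GFP-tagged PTB and incubated 16 h at 37 C. Cells are then fixed, nuclei stained with Hoechst, and PNC-positive cells counted.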
# IMPase Li inh – membrane-permeable IMPase blocker, potentiated with lithium; CHO-M1 cells, IP1 TR-FRET (IP-One), carbachol + lithium; Potency, µM (doses to about 59.4 µM), without a hit: at the highest dose activity, negative = IMPase inhibition, hits mostly inhibitors; hit rate 0.35% among 210,000; AID 1457;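 further: IP1 builds up when IMPase is blocked and the TR-FRET signal falls; potency means the concentration at half of the fitted maximal effect; plate controls were basal vehicle for no effect and high inhibitor control for full effect; nearly all actives have a fitted effect of over 50% in size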
#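 Readout is a homogeneous TR-FRET IP1 immunoassay (Ex 320, Em 665 and 620), where raised cytosolic IP1 lowers signal. Cells were CHO-M1 treated 30 min at 37C with test compounds plus a little lithium; AC50 values came from Hill-equation fitting.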
# ALOX12 inhib – inhibitors of human 12-lipoxygenase (ALOX12) | purified 12-hLO, xylenol orange hydroperoxide absorbance | AID 1452 | Potency, µM (titrated, usually from 57.1 µM), for inactives: at the highest dose activity change, negative = inhibition, most hits filed as inhibitors | hit rate 0.12% among 150,000 | P18054; further: potency means the concentration at half of the fitted maximal effect; nearly all actives have a fitted effect of over 55% in size
#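 Lipoxygenase turnover measured by absorbance at 573 and 405 nm after Fe-XO development. Human 12hLO 150 nM, arachidonate 40 uM, pH 7.0 Hepes buffer with detergent; 15 min compound preincubation, 30 min reaction.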
# IMPase inh – cell-permeable inhibitors of inositol monophosphatase (IMPase); P97697; CHO-M1 cells, IP1 accumulation, HTRF TR-FRET ratio; inhibition (IP1 accumulation), % at 46.1 µM; 120,000 tested, under 10 active; AID 901; active means well fitted curve in the direction sought with a large enough effect in the signal ratio, not every such curve was filed as active; inconclusive means small, poorly fitted or top-dose-only effect, or a change in a side signal; inactive means no such curve, though single readings can be large or run the other way; the % refers to the signal ratio;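 further: cells stimulated with carbachol in lithium chloride buffer; plate controls were DMSO basal wells for no effect and reference inhibitor wells for full effect; higher means more IMPase inhibition seen as more IP1 and lower FRET ratio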
# Target sequence (P97697 whole entry, looked up): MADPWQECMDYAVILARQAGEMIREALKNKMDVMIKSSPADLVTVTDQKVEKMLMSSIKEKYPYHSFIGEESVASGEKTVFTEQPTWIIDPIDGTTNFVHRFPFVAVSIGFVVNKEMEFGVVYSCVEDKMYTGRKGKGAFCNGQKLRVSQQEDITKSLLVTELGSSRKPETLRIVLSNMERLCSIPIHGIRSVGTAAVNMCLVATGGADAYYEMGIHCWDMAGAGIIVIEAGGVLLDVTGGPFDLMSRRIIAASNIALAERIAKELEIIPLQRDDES
#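 CHO-M1 cells (CHO stably expressing M1 receptor), compound up to 46 uM final, stimulated with carbachol (50 uM as added) in buffer with 50mM LiCl, pH 7.4, 30 min at 37C. Cytosolic IP1 read by TR-FRET; AC50 from Hill fits.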
# An asterisk follows results filed as active; ? = inconclusive; . = no result shown; [ ] = remark or other dose. Unless noted, the call rests on the fitted dose curve; in most records, active means well fitted curve in the direction sought with a large enough effect; inconclusive means small, poorly fitted or top-dose-only effect, or another doubt; inactive means no such curve, though single readings can be large; an effect the other way counts as inactive or inconclusive. Unless noted, on the % scale 0 is the no-effect control and ±100 the full control effect.
SMILES,ALDH1A1 inh,HPGD inh,PNC inhibitor,IMPase Li inh,ALOX12 inhib,IMPase inh
Cc1c(NC(=O)CSc2ccc(Cl)cc2)cccc1-c1nc2cc(Cl)ccc2o1,20%,-12%,-113*,-15%,0%,.
CS(=O)(=O)N(Cc1ccc(F)cc1)Cc1nc2ccccc2c(=O)[nH]1,25µM*,-1%,24,0%[38.3 µM],-1%,8
CCc1cccc(OCC(=O)Nc2ccc(S(=O)(=O)Nc3ncccn3)cc2)c1,.,.,.,.,.,-3
O=S(=O)(c1ccc(Br)cc1)N1CCn2c(nc3ccccc32)C1,3%,-4%,13,-17%[38.3 µM],5%,-7
COc1cccc(OCc2nnc(SCC(=O)NCc3ccco3)n2CCc2ccccc2)c1,22µM*,-23%,42,-6%[38.3 µM],-13%,7
COc1ccc(COC(=O)N/N=C2/C[C@@H](O)[C@@H](O)[C@@H]3[C@@H]4C(=O)N(C[C@@H]5CCCO5)C(=O)[C@H]4CC[C@H]23)cc1,-3%[13.5 µM],.,.,.,.,.
CC1(NC(=O)COc2ccccc2-c2ccccc2)CCS(=O)(=O)C1 (centres undefined),-7%,-4%,-96*,29%[38.3 µM],3%,3
O=Cc1cn(-c2ccccc2)nc1-c1cccnc1,3%,.,.,7%,.,.
C/C(=N\NC(=O)C1=NNC(=O)C1C)c1cccs1 (centres undefined),-2%,.,.,11%,.,.
Cc1nc(N2CCN(C(=O)c3ccco3)CC2)c2c3c(sc2n1)CC(C)CC3 (centres undefined),13µM*,.,.,26%,.,.
Cc1ccc(S(=O)(=O)N[C@H]2COC(=O)[C@@H](C)COC(=O)C/C=C\[C@H]2C)cc1,5%[13.5 µM],.,.,.,.,.
O=C(COc1ccccc1Cl)N1CCN(c2ccc([N+](=O)[O-])c(N3CCOCC3)c2)CC1,11µM*,-17%,?,-1%,-1%,9
COc1ccc2cc(C(=O)Nc3ccc(O)cc3)sc(=O)c2c1OC,-15%,25µM*,31,8%,-5%,.
COCCNc1ncnc2ccc(-c3ccc(C(=O)N(C)C)cc3)cc12,?,.,.,7%,.,.
CCN(CC)S(=O)(=O)c1ccc(C(=O)Nc2cc3oc4ccccc4c3cc2OC)cc1,?,-13%,12,-6%,-3%,.
COc1ccc(C(=O)Nc2ccc(-c3nc4ncccc4o3)cc2C)cc1Br,.,.,.,.,.,-1
Cc1ccc(C(=O)N/C(=C/c2ccco2)C(=O)NCC2CCCO2)cc1 (centres undefined),?,-19%,?,7%,-3%,.
Cc1cc(NC(=O)/C=C/C(=O)N(CC(=O)NC2CCCC2)c2cccc3ccccc23)no1,2µM*,.,.,19%,.,.
CCn1c(CSc2ncccn2)nnc1SCC(=O)N1CCc2ccccc21,20µM*,-14%,?,9%[38.3 µM],-2%,?
O=C(CSc1nnc(-c2ccc(Cl)cc2)n1Cc1ccco1)c1cccs1,?,-8%,?,6%,-4%,8
Nc1cc(=O)nc(SCC(=O)Nc2ccccc2)n1-c1ccccc1,5%,-14%,24,7%,-1%,.
CC(NC(=O)NC(N)=O)(C(F)(F)F)C(F)(F)F,0%,-5%,-109*,-3%[38.3 µM],4%,-8
CCNc1ncc2nc(-c3cccs3)c(=O)n(Cc3cccc(OC)c3)c2n1,?,.,.,2µM*,.,.
N=c1oc2ccc3ccccc3c2cc1-c1nnc2n1CCCCC2,?,?,-114*,-21%[38.3 µM],4%,-2
CCOC(=O)c1c(O)c2cc(Cl)ccc2n(CC)c1=O,20µM*,.,.,.,.,.
SMILES,ALDH1A1 inh,HPGD inh,PNC inhibitor,IMPase Li inh,ALOX12 inhib,IMPase inh
COc1ccc(-c2ccc(SCC(=O)c3ccc(F)cc3)nn2)cc1OC,16µM*,.,.,13%,.,.
Cc1ccc(S(=O)(=O)NCCNC(=O)c2nonc2N)cc1,4%,-12%,45,-8%,2%,.
Cc1cc(Nc2cccc(Cl)c2)nc(NCc2ccccc2)n1,4%,-8%,-94*,4%,-10%,.
CC(C)Cn1c(=S)[nH]c2cc(Cl)ccc21,8.9µM*,.,.,-5%,.,.
Clc1ccc(Nc2nc(C3CC3)cs2)cc1,?,?,1,5%[38.3 µM],-29%,-5
COc1ccc(N=C2SC(CC(=O)Nc3ccccc3F)C(=O)N2Cc2ccco2)cc1 (centres undefined),2.5µM*,-8%,-3,4%,-2%,.
Cc1cc(Br)ccc1NC(=O)C(Cc1ccccc1)NS(=O)(=O)c1ccc(Br)s1 (centres undefined),.,.,.,.,.,-3
CC(O)Cn1cnc2c1c(=O)n(C)c(=O)n2C (centres undefined),5%,0%,-115*,-7%,0%,.
O=C(N/N=C/c1cn(Cc2ccccc2)c2ccccc12)c1ccncc1,14µM*,.,.,4%,.,.
O=[N+]([O-])c1cc(-c2n[nH]c(-c3ccccc3)n2)cc([N+](=O)[O-])c1,2%,-2%,?,1%[38.3 µM],-7%,0
CCOC(=O)N1CCN(Cc2nc3c(c(=O)n(C)c(=O)n3C)n2Cc2cc(C)ccc2C)CC1,0.89µM*,-4%,?,-5%[38.3 µM],7%,12
c1ncc(CC2CCNCC2)[nH]1,-7%,-1%,.,5%,2%,1
CCOc1cc(C(=O)Nc2ccc3c4c(cccc24)C(=O)N3CC)cc(OCC)c1OCC,?,-12%,18,35%[38.3 µM],-11%,7
CCCCc1nc2c(c3c1C[C@H](C)OC3)CN(C(=O)NCCCC(=O)OCC)CC2,9%[13.5 µM],-5%,.,-3%,-1%[11.4 µM],.
CCOC(=O)C1CCCN(C(=O)c2cc3nc(-c4cccc(OC)c4)cc(C(F)(F)F)n3n2)C1 (centres undefined),?,16µM*,-80*,20%[38.3 µM],-22%,4
c1c2c(cc3sc(N4CCCCC4)nc13)OCO2,22µM*,22µM*,2,-2%[38.3 µM],-5%,8
C[C@@]1(C(NC(=O)Cc2ccccc2)c2ccc(-c3ccccc3)cc2)C[C@H]1C1CCCCC1 (some centres undefined),6%,-3%,.,-9%,3%,.
O=C(O)c1ccc(N[C@H](c2ccccc2)c2ccc3cccnc3c2O)cc1,4µM*,?,.,3%,-28%[11.4 µM],.
Cc1ccc(S(=O)(=O)CCSc2nc(C)cc(C)c2C#N)cc1,2µM*,-29%,-5,41%[38.3 µM],-7%,-1
